Only some compounds are listed: those with a hit (about 3.3% of all), similar ones and a draw of the others.
esBAF inh – inhibitors of esBAF chromatin remodeling in mouse ES cells. Bmi1-luciferase knock-in reporter, 24 h; 100% = twice the neutral-well signal. hit rate 2% among 350,000. reporter increase, % at 12.5 µM. AID 602393; in the data active = activation above about 40%; inconclusive = no clear call, values can overlap the other calls;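 note: 0% = median of the plate's neutral control wells and 100% = double that signal; a rise in the Bmi1 reporter signal indicates esBAF inhibition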
MITF TRPM1 HTS – activators of MITF-driven TRPM1 promoter activity in SK-MEL-5 cells; SK-MEL-5 TRPM1-promoter luciferase, 24 h; % of positive control, neutral wells = 0; AID 588334; activation, % at 12.5 µM; hit rate 0.75% among 300,000;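 active = mean activation of at least 80% with every replicate also reaching 80%; inconclusive = mean reaches 80% but some replicate falls short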;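 note: 0% = neutral control wells and 100% = parthenolide positive control wells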
FXN GAA850 act – increases GAA850 frataxin promoter reporter activity; HEK293 lucGAA850 FXN promoter luciferase reporter, 24 h; percent of 10 µM SAHA response; hit rate 0.56% among 360,000; activation, % at 6 µM;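 active = activation above the average of all compounds screened plus 3 SD, cutoff fixed separately per campaign, cut at about 7.5% in these data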;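 note: 0% = DMSO wells and 100% = 10 µM SAHA wells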
Statin myotox sup – suppression of simvastatin myotoxicity | C2C12 myotubes + simvastatin, ATP luminescence, 48 h; scaled: DMSO 0, geranylgeraniol control 100 | rescue of ATP level, % at 7.49 µM | hit rate 0.78% among 330,000 | AID 602340;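 active = mean ATP rescue above about 67%, or every replicate alone reaching that limit, limit read from the data, passing the limit was not always enough; inconclusive = no clear call, values can overlap the other calls; inactive = mean under the limit and some replicate under it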;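 note: myotubes were challenged with 10 µM simvastatin during compound exposure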
Wnt bcat act – activators of Wnt/beta-catenin signaling. Wnt/beta-catenin reporter cell assay, activator, plate reader. activation, % at 9.35 µM. hit rate 1.2% among 300,000; in the data active = activation above about 30%, passing the limit was not always enough; inconclusive = no clear call, values can overlap the other calls;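 note: 0% = neutral control wells and 100% = positive control wells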
* hit, by the source's call; ? = inconclusive; . = no result given.

SMILES	esBAF inh	MITF TRPM1 HTS	FXN GAA850 act	Statin myotox sup	Wnt bcat act
Cc1cc(/C=C(\C#N)C(=O)Nc2ccccc2)c(C)n1-c1cccnc1	.	56	6	.	-5
C[C@@H]1CN([C@@H](C)CO)C(=O)c2cccc(NC(=O)Nc3ccccc3)c2O[C@@H]1CN(C)S(=O)(=O)c1ccc(Cl)cc1	4	.	.	62	.
O=C(c1cccs1)N1CCn2c1nc1ccccc12	36	82*	3	.	15
O=C1OC(c2ccc(Br)cc2)=N/C1=C\N1CCCCC1	53*	124*	4	9	9
N#C/C(=C\c1ccc([N+](=O)[O-])o1)c1nc2ccccc2[nH]1	.	.	.	.	-15
O=c1cc(-c2ccc(O)c(O)c2)oc2cc(O)cc(O)c12	25	101*	11*	6	9
O=C(/C=C/c1cccnc1)c1ccc(NC(=O)c2cccc(Br)c2)cc1	19	7	5	-2	.
CC(=O)Nc1cc2c(cc1Cl)-c1ccccc1C2O (stereo not given)	4	7	1	2	-3
CCN1C(=S)SC(=O)C1=C1C=C(C)N(Cc2ccco2)C(C)=C1	72*	57	1	21	19
COc1cccc(-c2cnc3c(c2)C(=O)N([C@H](C)CO)C[C@@H](C)[C@@H](CN(C)CC2CC2)O3)c1	.	.	.	-3	.
O=C(Nc1ccc(Br)cn1)c1ccc2ccccc2c1	56*	.	1	2	17
N#C/C(=C\Nc1ccc2c(c1)OCCO2)c1nc(-c2ccccc2)cs1	.	20	3	.	-6
O=C(Cn1c(=O)n(Cc2ccc(F)cc2)c(=O)c2ccccc21)NCC1CCCO1 (stereo not given)	1	2	-1	2	1
CCCc1cc(-c2n[nH]c(=S)n2-c2cccc(C)c2)cs1	45*	-7	4	18	0
CN(C)S(=O)(=O)c1ccc(NC(=O)/C=C/c2ccccc2Cl)cc1	.	43	2	.	2
O=C(NCc1ccc(Cl)cc1)c1cnn2ccccc12	60*	96*	0	16	9
Cc1ccc(S(=O)(=O)Nc2cccc(-c3ccc(N4CCCCCC4)nn3)c2)cc1	67*	?	4	2	20
NC(CC(=O)O)c1cccc(OCc2ccccc2)c1 (stereo not given)	4	-6	-2	66*	.
Clc1cc(Cl)c(OCc2nc(-c3ccccn3)no2)cc1Cl	7	.	6	-12	51*
N/C(=N\OC(=O)c1ccc2ccccc2c1)c1ccccn1	-86	-32	-7	-20	-26
Cc1cc(C)n(C(=O)c2cc3ccccc3c(=O)o2)n1	-1	-3	1	93*	.
COc1ccc(NC(=O)Nc2ccc3c(c2)C(=O)N([C@H](C)CO)C[C@H](C)[C@@H](CN(C)S(=O)(=O)c2c(C)noc2C)OCCCC[C@H](C)O3)cc1	-1	.	.	.	.
CC(C)(C)c1ccc(Cn2nnc3c(=O)[nH]c(C4CCCN(C(=O)Cc5cccs5)C4)nc32)cc1 (stereo not given)	-3	4	3	60	-3
O=C(CSc1nc2ccc(NC(=O)c3ccccc3C(=O)O)cc2s1)Nc1ccc(F)c([N+](=O)[O-])c1	0	-2	1	-7	35*
C[C@@H]1CN([C@H](C)CO)C(=O)c2cc(NC(=O)Nc3ccc(F)cc3)ccc2O[C@H]1CN(C)Cc1ccc(C(F)(F)F)cc1	5	.	.	-23	.
SMILES	esBAF inh	MITF TRPM1 HTS	FXN GAA850 act	Statin myotox sup	Wnt bcat act
C=CCn1c(C)cc(C(=O)CSc2nc3ccccc3o2)c1C	.	46	2	.	47*
COc1ccc(/C=C/C(=O)c2cc(Cl)ccc2O)c(OC)c1	.	31	3	.	23
CCOc1ccccc1/C=C/c1cc(C(=O)O)c2ccccc2n1	.	13	3	.	16
N#C/C(=C\c1ccc(OC(=O)c2cccs2)cc1)c1nc2ccccc2[nH]1	.	58	-3	.	35*
COc1ccc(Nc2nnc(Cc3ccncc3)c3ccccc23)c(OC)c1	52*	4	1	-2	1
Cc1ccnc(N2CCCC(C(=O)Nc3ccc(C)c(C)c3)C2)n1 (stereo not given)	12	-13	-1	-6	7
O=c1[nH]c(COc2ccc(Cl)cc2Cl)nc2ccccc12	73*	79	4	10	-2
Cc1occc1-c1nnc(SC(C)C(=O)Nc2ccccc2F)o1 (stereo not given)	.	58	3	-94	42*
COc1cc(/C=N/Nc2ccccn2)cc(OC)c1O	.	13	2	.	1
Cn1nnc(-c2ccc(OCc3ccccc3F)cc2)n1	3	60	7	-13	38*
C[C@H]1CN([C@@H](C)CO)S(=O)(=O)c2ccc(-c3ccc(F)cc3)cc2O[C@@H]1CN(C)C(=O)C1CCCCC1	-4	.	.	16	.
O=C(C[C@H]1CC[C@@H]2[C@H](COC[C@H](O)CN2S(=O)(=O)c2cccc(Cl)c2)O1)Nc1ccccc1	0	.	.	2	.
Cc1noc(C)c1S(=O)(=O)Nc1ccc2c(c1)C(=O)N([C@H](C)CO)C[C@H](C)[C@@H](CN(C)Cc1ccc3c(c1)OCO3)OCCCC[C@H](C)O2	6	.	.	.	.
CN(C)c1ccc(NC(=O)c2ccc3nc[nH]c3c2)cc1	48*	71	4	-4	22
Cc1ccc(NC(=O)CO/N=C(\N)c2ccccc2)cc1C	.	10	-1	95*	-2
Cc1ccc(C(=O)Nc2nnc(Cc3ccccc3)s2)cc1	3	0	1	3	2
O=C(C[C@@H]1CC[C@@H]2[C@H](COC[C@@H](O)CN2Cc2ccc(F)cc2)O1)N1CCc2ccccc2C1	1	.	.	-10	.
CO[C@@H]1CN(C)C(=O)c2cc(NS(=O)(=O)c3ccccc3)ccc2OC[C@H](C)N(C(=O)NC(C)C)C[C@@H]1C	-3	.	.	7	.
Cc1nn(-c2ccccn2)c(C)c1Oc1ccccc1O	5	4	0	6	.
C[C@@H]1CN([C@@H](C)CO)C(=O)c2cc(NS(=O)(=O)c3cccs3)ccc2O[C@@H](C)CCCCO[C@@H]1CN(C)S(=O)(=O)c1ccc(F)cc1	7	.	.	.	.
CCN(CC)C(=O)CSc1nnc([C@H](CCSC)NC(=O)OC(C)(C)C)o1	0	2	0	143*	.
C[C@@H]1CN([C@H](C)CO)C(=O)Cc2cc(NC(=O)Cc3cn(C)c4ccccc34)ccc2O[C@H]1CN(C)Cc1ccc2c(c1)OCO2	1	.	.	79*	.
COc1cccc(-c2nc(-c3ccccn3)no2)c1OC	43*	84*	0	-5	60*
O=C(Nc1nc(-c2cc3ccccc3oc2=O)cs1)c1ccco1	9	.	2	-23	5
CC(NC(=O)OCc1ccccc1)c1ccccc1 (stereo not given)	.	1	0	.	-2
CC1CN/C(=C\C(=O)c2ccc(Cl)cc2)C(=O)N1 (stereo not given)	-27	-1	1	88*	0
N/C(=N\OC(=O)c1cccc(Br)c1)c1ccc(Br)cc1	5	3	0	96*	.
